RAD52 anneal inh – RAD52 DNA annealing inhibitors, primary screen, biochemical, FRET, single point, set 2; DNA repair protein RAD52 homolog (Homo sapiens), P43351; recombinant RAD52 DNA annealing, FRET fluorescence; inhibition, % at 18.7 µM; 360,000 compounds, 0.46% hits; AID 651710, 2012;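 active = every replicate showing at least 50% inhibition; inconclusive = mean inhibition at least 50% but not in every replicate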
Target sequence (P43351 whole entry, looked up): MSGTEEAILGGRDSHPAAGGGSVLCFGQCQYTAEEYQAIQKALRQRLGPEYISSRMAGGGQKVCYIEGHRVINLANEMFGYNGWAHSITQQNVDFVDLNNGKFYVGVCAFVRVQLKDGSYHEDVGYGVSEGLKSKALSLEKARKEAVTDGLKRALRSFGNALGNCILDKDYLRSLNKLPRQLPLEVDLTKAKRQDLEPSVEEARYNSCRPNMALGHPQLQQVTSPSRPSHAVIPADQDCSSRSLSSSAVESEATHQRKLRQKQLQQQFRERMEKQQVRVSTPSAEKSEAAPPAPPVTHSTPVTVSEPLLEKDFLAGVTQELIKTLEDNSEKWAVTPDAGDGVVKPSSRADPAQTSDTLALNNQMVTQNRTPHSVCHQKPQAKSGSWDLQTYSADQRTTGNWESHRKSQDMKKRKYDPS
DENV2 CPE rescue – inhibitors of DENV2 cytopathic effect, primary screen, cell-based, plate reader, single concentration; CPE inhibition, % at 9.99 µM; DENV2-infected cells, cytopathic effect rescue; 350,000 compounds, 1.7% hits; in the data active = CPE inhibition above about 20%, passing the limit was not always enough; inconclusive = no clear call, values can overlap the other calls; tested in BHK-21 cells;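 note: 0% = median of neutral control wells and 100% = median of positive control wells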
GSIS activator – GLuc luminescence reporter in INS-1E cells, primary screen for activators of glucose-dependent secretion of insulin; INS-1E GLuc reporter insulin secretion, 2-3 h; activation, % at 16.6 µM; 370,000 compounds, 0.61% hits; AID 743287, 2014;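 active = lowest replicate activation of at least 40%, so every replicate reaches that level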;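 note: 0% = median of neutral control wells and 100% = median of IBMX positive control wells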
AF4-AF9 inh – inhibitors of AF4 peptide binding to AF9, primary screen, biochemical, AlphaScreen, biotin-AF4 peptide, FLAG-AF9, single point. Protein AF-9 (Homo sapiens), P42568. inhibition, % at 10 µM. 350,000 compounds, 0.47% hits;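 active = every replicate reaching a set inhibition limit, whatever the replicate mean, cut at about 25% in these data; inconclusive = mean inhibition reaches that limit but some replicates miss it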;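 note: 0% = plate neutral control median and 100% = total signal loss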
RAD54 inh – inhibitors of human RAD54 branch migration, primary screen, biochemical, fluorescence, single point | inhibition, % at 10.4 µM | 360,000 compounds, 0.14% hits | RAD54 Holliday junction branch migration, FAM/BHQ fluorescence | AID 602329, 2012;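 active = mean normalized replicate activity at least 40 and at least half of replicates scoring 40 or more; inconclusive = only one of the two criteria met; inactive = mean below 40 and under half of replicates reaching 40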;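 note: 0% = median of neutral control wells and 100% = median of positive control wells; inhibitors cause a drop in the FAM fluorescence signal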
dFosB activator – activators of delta FosB homodimer, primary screen, biochemical, fluorescence polarization, TAMRA-CDK5 oligo, single point | Protein FosB (Mus musculus), P13346 | purified delta FosB; percent of positive-control signal above neutral wells | activation, % at 25 µM | 340,000 compounds, 0.99% hits | AID 493131, 2011;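 active = mean activation above about 17%, with every replicate also reaching it, limit read from the data, passing the limit was not always enough; inconclusive = only one of the two conditions met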
An asterisk follows results filed as active; ? = inconclusive; · = no result shown; ! = repeats disagree. In the library only some 3.1% were active in any assay of this set; here they are far more common.

SMILES | RAD52 anneal inh | DENV2 CPE rescue | GSIS activator | AF4-AF9 inh | RAD54 inh | dFosB activator
CCOC(=O)C(NC(=O)Nc1ccc(Cl)cn1)(Oc1ccc(F)cc1)C(F)(F)F (stereo not drawn) | 4 | 78* | 1 | -8 | 15 | -6
Cc1cc2oc(=O)cc(Cn3ccnc3)c2cc1Cl | -5 | 26* | -31 | -1 | · | -3
CC1(C(=O)Nc2cccc(OC(F)(F)F)c2)Cc2c(-c3cccc(C(N)=O)c3)ccnc2O1 (stereo not drawn) | -4 | 21* | -4 | -2 | 4 | ·
C[C@@H]1CCCCO[C@H](CN(C)C(=O)Nc2ccc(C(F)(F)F)cc2)[C@@H](C)CN([C@H](C)CO)C(=O)c2cc(NS(=O)(=O)c3ccccc3)ccc2O1 | 8 | 37* | 10 | 1 | -1 | ·
COc1ccc(S(=O)(=O)Nc2cccc3c2O[C@@H](CN(C)CC2CCCCC2)[C@@H](C)CN([C@@H](C)CO)C3=O)cc1 | 5 | -2 | -7 | 0 | -5 | ·
C[C@H](CO)N1C[C@H](C)[C@H](CN(C)Cc2cccnc2)Oc2ncc(C#CC3(O)CCCC3)cc2C1=O | 5 | 7 | 10 | -9 | -1 | ·
CCc1nc(N)nc2c1C(=O)CC(C)(C)C2 | -2 | 6 | 70* | -10 | 3 | -3
Clc1nc(Cl)nc(N(c2ccccc2)c2ccccc2)n1 | 5 | -3 | 7 | 12 | -13 | -2
COc1ccc2c(-c3ccc(OCCN4CCCCC4)cc3)c(-c3ccccc3OC)sc2c1 | · | · | · | · | 6 | 48*
N#C[C@H]1[C@H](c2ccccc2-c2ccccc2)[C@@H](CO)N1C(=O)Cc1cccnc1 | 6 | 35* | 20 | -2 | · | ·
O=C(NNC(=O)c1ccccc1F)c1ccc(-c2ccccc2Cl)o1 | -8 | 21* | -4 | 0 | 11 | ·
C[C@H](CO)N1C[C@H](C)[C@@H](CN(C)C(=O)CN(C)C)Oc2ncc(C#Cc3ccccc3)cc2C1=O | 39 | ? | 13 | 16 | 14 | ·
CO[C@@H]1CN(C)C(=O)c2ccc(NC(C)=O)cc2OC[C@@H](C)N(C(=O)Cc2ccccn2)C[C@H]1C | -5 | 7 | 2 | -2 | -2 | ·
COc1ccccc1C(=O)Nc1ccc2c(c1)C(=O)N(C)C[C@@H](OC)[C@H](C)CN(C)[C@@H](C)CO2 | -2 | 47* | -1 | 1 | 1 | ·
C[C@H]1CN([C@@H](C)CO)C(=O)c2cc(NS(=O)(=O)c3ccccc3)ccc2O[C@@H]1CN(C)Cc1ccc(Oc2ccccc2)cc1 | 10 | -7 | -7 | 4 | -1 | ·
C[C@@H]1CN([C@@H](C)CO)S(=O)(=O)c2ccc(C#CCN(C)C)cc2O[C@@H]1CN(C)Cc1ccccc1F | 12 | 45* | 14 | 7 | 0 | ·
C=CCOc1ccc2c(c1)CCC1C2CCC2(C)C(O)C(O)CC12 (stereo not drawn) | -12 | -7 | 47* | -3 | 6 | -14
CCOC(=O)c1cnc2c(Cl)cc(Cl)cc2c1NCCCN1CCOCC1 | -21 | -8 | 2 | -1 | 18 | -16
CCN1CCN(c2cc(C)c3cc(NC(=O)CCC(=O)Nc4ccc(OC)c(OC)c4)ccc3n2)CC1 | -2 | -1 | -18 | 1 | -6 | -4
COc1ccc(C(=S)N2CCOCC2)cc1OC(=O)c1ccccc1 | -12 | 24* | -1 | 6 | 11 | 0
Cc1ccc(S(=O)(=O)Nc2ccc3c(c2)C(=O)N([C@@H](C)CO)C[C@@H](C)[C@@H](CN(C)CC2CCCCC2)OCCCC[C@@H](C)O3)cc1 | 56* | 17 | -10 | 22 | 4 | ·
